Bioassay records from PubChem.
Compounds with a hit are over-represented: about 3.1% of the library has one in this group of screens.
Peg3 prom inh-1 = Peg3 promoter-driven luciferase inhibitors, primary screen, cell-based, HeLa, luciferase luminescence; HeLa PEG-Prom luciferase reporter, overnight; inhibition, % at 20 µM; 360,000 compounds, 1.7% hits; AID 588405, 2011;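 active means inhibition of at least 50% at 20 µM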
MITF TRPM1 inh = inhibitors of MITF-dependent TRPM1 promoter reporter, primary screen, cell-based, SK-MEL-5, single point, luciferase. AID 488899, 2010. inhibition, % at 12.5 µM. 330,000 compounds, 0.83% hits. SK-MEL-5 TRPM1 promoter luciferase, 24 h;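 active means mean inhibition across replicates of 60% or more, whatever share of single replicates reaches that level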
CF NFkB inh = inhibitors of PAF-induced NF-kB signaling, primary screen, cell-based, GFP fluorescence, uHTS; 360,000 compounds, 0.86% hits; inhibition, % at 5 µM; AID 588850, 2011; KKLEB NF-kB-GFP reporter, GFP fluorescence overnight;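 active means at least 50% inhibition at 5 µM, scaled per plate between neutral and stimulator controls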;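 further: PAF is a Pseudomonas aeruginosa culture filtrate used as stimulus; plate controls were PAF-stimulated DMSO wells for no effect and unstimulated DMSO wells for full effect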
KKLEB tox = cytotoxicity in KKLEB CF airway cells, primary screen, cytotoxicity control for CF NF-kB inhibitor project, cell-based, uHTS, fluorescence assay plates; activity change (cytotoxicity), % at 5 µM; 360,000 compounds, 0.36% hits; KKLEB CF airway cells viability, ATPlite luminescence, overnight; hits give low values; cells stimulated with P. aeruginosa culture filtrate;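 active means corrected activity change at or below -50% at 5 µM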
HIF-2a block = HIF-2a reporter inhibitors, primary screen, luminescence, 786-0 RCC cells | 786-0 RCC cells HIF-2a reporter, luciferase luminescence, overnight | inhibition, % at 18.8 µM | 360,000 compounds, 0.72% hits | AID 624352, 2012;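 active means inhibition of the luminescence signal of 40% or more relative to plate controls, in a single-dose primary screen at 18.75 µM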
ABHD5-PLIN5 inh = ABHD5-PLIN5 interaction inhibitors, primary screen, cell lysate, split luciferase complementation, luminescence; AID 602281, 2012; Split G. princeps luciferase complementation, 4 h; Perilipin-5 (Homo sapiens) + 1-acylglycerol-3-phosphate O-acyltransferase ABHD5 (Homo …; 360,000 compounds, 0.78% hits; inhibition, % at 4 µM;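 active means inhibition above the mean inhibition across every tested compound plus 3 SD, cut at about 22% in these data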;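 further: 0% = DMSO only wells and the 100% control is not disclosed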
Target sequence (Q00G26 whole entry, looked up): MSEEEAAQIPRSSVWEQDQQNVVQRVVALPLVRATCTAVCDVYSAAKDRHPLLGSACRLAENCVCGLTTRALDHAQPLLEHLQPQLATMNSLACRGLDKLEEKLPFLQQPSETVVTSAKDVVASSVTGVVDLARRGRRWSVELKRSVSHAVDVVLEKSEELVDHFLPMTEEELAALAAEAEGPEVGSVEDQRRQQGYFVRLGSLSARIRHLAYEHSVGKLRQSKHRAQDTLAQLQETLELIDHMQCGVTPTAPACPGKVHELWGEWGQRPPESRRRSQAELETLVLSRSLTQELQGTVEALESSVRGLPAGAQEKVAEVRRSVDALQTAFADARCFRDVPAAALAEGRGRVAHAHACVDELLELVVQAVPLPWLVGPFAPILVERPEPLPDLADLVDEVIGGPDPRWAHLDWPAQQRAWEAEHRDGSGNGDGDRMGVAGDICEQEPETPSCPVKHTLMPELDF
Target sequence (Q8WTS1 whole entry, looked up): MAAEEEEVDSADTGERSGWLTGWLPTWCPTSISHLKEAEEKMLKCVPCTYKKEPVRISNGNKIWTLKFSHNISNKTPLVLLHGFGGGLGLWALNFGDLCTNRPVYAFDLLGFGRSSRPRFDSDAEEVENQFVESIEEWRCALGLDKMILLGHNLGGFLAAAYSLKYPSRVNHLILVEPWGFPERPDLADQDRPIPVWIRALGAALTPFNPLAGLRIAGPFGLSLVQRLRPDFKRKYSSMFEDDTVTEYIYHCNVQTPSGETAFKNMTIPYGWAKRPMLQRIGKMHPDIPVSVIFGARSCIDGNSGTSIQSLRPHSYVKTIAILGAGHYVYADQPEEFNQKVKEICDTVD
Peg3 prom inh-2 = Peg3 promoter reporter inhibitors, retest, confirmation, cell-based, HeLa, luciferase reporter, single concentration; shares compounds with Peg3 prom inh-1; HeLa PEG-Prom luciferase reporter, luminescence, overnight; inhibition, % at 20 µM; 1,300 compounds, 84% hits; AID 602417, 2012;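 active means at 20 µM dose, 40% or more inhibition averaged across four replicates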
Starred values were filed as active, the others as inactive; . = no result given; ! = not active in a repeat.

SMILES	Peg3 prom inh-1	MITF TRPM1 inh	CF NFkB inh	KKLEB tox	HIF-2a block	ABHD5-PLIN5 inh	Peg3 prom inh-2
CSc1ccc2c(c1)C(N1CCN(C)CC1)Cc1ccccc1S2 (stereo not given)	82*!	31	37	-13	-4	14	84*
O=C(N/N=C\c1c(O)ccc2ccccc12)c1ccc(Cn2cccn2)o1	54*	59	10	11	12	11	67*
Cn1c(Oc2ccncc2)nc2cc(-c3ccsc3)sc2c1=O	0	.	-24	9	-24	7	.
CCOC(=O)c1cnc2c(cnn2C)c1NCCCN(C)C	62*	-1	-17	0	1	2	56*
COc1ccc(/C=C/C(=O)c2ccc[nH]2)c(OC)c1OC	-168	-28	18	-8	-163	0	.
Cc1ccc(C)c(CSc2nnc([C@@H]3CCCN3)o2)c1	0	1	3	-7	9	2	.
O=C(c1ccc(-c2ccc([N+](=O)[O-])cc2)o1)N1CCCCC1	-196	-47	-6	3	-218	9	.
CC(=O)c1ccc(N2C(=O)CC(N3CCN(S(=O)(=O)c4ccc(C)c(C)c4)CC3)C2=O)cc1 (stereo not given)	-4	3	8	-8	2	-4	.
O=C(N/N=C/c1cc([N+](=O)[O-])ccc1O)c1ccc(COc2ccc3c(c2)CCC3)o1	52*	47	45	-21	-24	-3	45*
O=C(Nc1nc2ccccc2[nH]1)c1ccc(F)cc1	-51	-8	-2	-19	-87	4	.
Cc1cccc(OCC(=O)Nc2ccc(S(=O)(=O)Nc3onc(C)c3C)cc2)c1C	8	1	1	5	7	-1	.
Oc1ccc(C[C@H]2CNCCN2CCc2cccc3ccccc23)cc1	-3	-4	6	0	-1	12	.
C=CC[C@@H](CC(=O)N(CCO)Cc1ccccc1)C(=O)NC[C@@H](OC(=O)[C@@H](CC=C)Cc1ccc(F)cc1)c1ccccc1	29	10	-18	-6	11	3	.
CC(C)CC(N)c1csc(Nc2ccc(C(=O)N(C)Cc3ccccc3)cn2)n1 (stereo not given)	60*	.	17	-8	11	4	85*
CN(Cc1ccccc1)C(=O)c1ccc(Nc2nc(C(N)Cc3ccccc3)cs2)nc1 (stereo not given)	93*	.	42	-46	-33	4	90*
O=[N+]([O-])c1ccc(N2CCN(c3ccccc3)CC2)nc1	-36	-16	-2	-2	-44	-7	.
Cn1c(=O)c(Oc2cc(Cl)cc(Cl)c2)nc2ccccc21	68*	0	10	-10	13	6	36
CC(=O)Nc1ccc(-c2cc(N)n(-c3ccccc3)n2)cc1	-234	-47	-1	5	-208	-6	.
Cc1ccc(OCC(=O)c2cc(C)n(-c3ccccc3)c2C)c([N+](=O)[O-])n1	80*	37	22	3	84*	-1	80*
CN=c1scc(-c2ccccc2F)n1/N=C/c1ccc[nH]1	91*	90*	-17	-55*	92*	8	92*
Cn1c(=O)c(C(=O)CCl)c(N)n(Cc2ccccc2)c1=O	69*	30	26	1	16	5	51*
COC1=CC(=O)c2c(ccc3ncnc(N)c23)C1=O	93*	113*	82*	-90*	91*	55*	99*
COCCn1c(C)cc(C(=O)CSc2ccc(NC(C)=O)cc2)c1C	-169	-19	4	0	11	-6	.
Cc1ccc(Cn2c(CCNc3nc(-c4ccc(Cl)c([N+](=O)[O-])c4)cs3)nc3cc(Cl)c(Cl)cc32)cc1	73*	3	6	-7	-6	-8	35
CCc1ccccc1NC(=O)C(CC)Sc1nc2cc3c(cc2c(=O)n1Cc1ccco1)OCO3 (stereo not given)	35	35	-3	1	4	-2	.
SMILES	Peg3 prom inh-1	MITF TRPM1 inh	CF NFkB inh	KKLEB tox	HIF-2a block	ABHD5-PLIN5 inh	Peg3 prom inh-2
O=C(c1cnc(N2CCN(c3ncccn3)CC2)c2ccccc12)N1CCN(c2ncccn2)CC1	60*	-5	-4	0	7	0	34
O=C(O)C1C=Cc2ccccc2N1C(=O)c1ccccc1 (stereo not given) (tested in a mixture with another compound)	1	11	-19	8	4	-1	.
CCN(CCO)c1ccc(N=Nc2cc(C)[nH]n2)cc1	72*	76*	1	-14	55*	11	56*
Cc1nc(C(F)(F)F)ccc1C(=O)Nc1ccc2ccccc2n1	-125	-27	8	4	-225	7	.
Cc1ccc(C(C[N+](=O)[O-])Sc2ccc(N)cc2)cc1 (stereo not given)	106*	68*	-11	-3	36	6	97*
CC(C)(C)c1ccc(OCCCNCc2ccccc2)cc1	112*	43	8	-10	13	3	61*
CC(=O)Nc1cccc(NC(=O)c2cc(-c3cccnc3)nc3ccc(Cl)cc23)c1	57*	1	17	-18	4	4	47*
C#CC[N+](C)(C)CCCCCCCC	25	-9	37	-16	10	-4	.
COc1ccc(N=CC2=C(O)c3ccccc3C2=O)c(OC)c1	74*	76*	-15	-77*	55*	-1	21
CC(C)N(C(=O)[C@H]1C[C@H](CC(=O)NCCCN(C)C)C(=O)N2CCc3c([nH]c4ccc(Cl)cc34)[C@]12C)C(C)C	40	-12	28	-1	-25	1	.
CC(C)(C)NC(=O)C(c1ccc(C#N)cc1)n1c(=O)c(-c2ccccc2)nc2ccccc21 (stereo not given)	.	.	.	.	-6	3	.
CCOC(=O)C(C)Sc1ccc2nnc(CCNS(=O)(=O)c3ccccc3)n2n1 (stereo not given)	0	-6	-7	2	8	1	.
C=CCSc1nnc(NC(=O)c2nc(SCC)ncc2Cl)s1	0	4	-15	22	18	12	.
CCCCNC(=O)C(C)N(CCN(C)C)C(=O)CCCN1C(=O)NC(c2ccc([N+](=O)[O-])cc2)C(C(=O)OCc2ccccc2)=C1C (stereo not given)	57*	18	33	-19	-28	14	31
